SIRT5 inh = sirtuin-5 (human) deacylase inhibition; Purified SirT5, succinyl-peptide AMC, trypsin-coupled fluorescence; Q9NXA8; 1.1% of 330,000 active; inhibition, % at 15 µM; in the data active means inhibition above about 15%
Target sequence (Q9NXA8 whole entry, looked up): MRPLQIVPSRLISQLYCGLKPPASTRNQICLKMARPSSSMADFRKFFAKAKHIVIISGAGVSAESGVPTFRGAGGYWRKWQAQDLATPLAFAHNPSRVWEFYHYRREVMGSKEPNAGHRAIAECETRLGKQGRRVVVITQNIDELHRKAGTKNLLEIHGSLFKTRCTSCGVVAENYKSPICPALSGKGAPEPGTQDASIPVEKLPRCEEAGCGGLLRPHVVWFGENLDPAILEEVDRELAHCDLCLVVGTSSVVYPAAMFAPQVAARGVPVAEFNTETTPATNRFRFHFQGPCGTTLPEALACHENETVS
ERAP1 HTS inh = blocks human ERAP1 aminopeptidase activity; Q9NZ08; recombinant ERAP1, Leu-AMC fluorescence, 60 min; inhibition, % at 10.7 µM; 0.15% of 340,000 active; AID 652197;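 active means mean replicate inhibition of at least 30%, or all replicates individually reaching that 30% level; inactive means mean below 30% and not every replicate reaching it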
Casp6 inh = blocks human caspase-6 cleavage activity; purified caspase-6, Z-VEID-R110 cleavage fluorescence; inhibition, % at 12.5 µM; 0.53% of 350,000 active; AID 686996;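 active means mean inhibition across replicates at least about 35%, with every replicate also reaching that limit, limit read from the data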
Target sequence (P55212 24-179 limits assumed): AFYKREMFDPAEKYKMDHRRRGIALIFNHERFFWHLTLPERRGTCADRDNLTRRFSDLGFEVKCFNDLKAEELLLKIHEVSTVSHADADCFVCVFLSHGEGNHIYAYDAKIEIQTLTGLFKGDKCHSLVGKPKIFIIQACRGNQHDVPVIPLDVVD
Target sequence (P55212 194-293 limits assumed): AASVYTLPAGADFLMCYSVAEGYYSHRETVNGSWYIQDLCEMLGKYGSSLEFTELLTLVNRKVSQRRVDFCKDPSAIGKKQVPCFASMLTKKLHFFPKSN
FGF22 binding = FGF22 (human) thermal shift binding; Q9HCT0; recombinant FGF22 thermal shift, SYPRO orange fluorescence; percent of sucrose octasulfate shift, DMSO zero; activity (Tm shift, normalised), % at 9.99 µM; 1.5% of 340,000 active; AID 651658;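 active means mean Tm shift, scaled 0 neutral to 100 positive control, at about 1.3% or above, every replicate too, limit read from the data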
GSIS activator = GLuc luminescence reporter in INS-1E cells, primary screen for activators of glucose-dependent secretion of insulin. INS-1E GLuc reporter insulin secretion, 2-3 h. activation, % at 16.6 µM. 0.61% of 370,000 active. AID 743287;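 active means lowest replicate activation of at least 40%, so every replicate reaches that level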
Large screens that a line does not name were inactive; ! = not active in a repeat. The list is not random: actives were taken first. Their share in the collection is about 3.3%.

C[C@@H]1CCCCO[C@@H](CN(C)C(=O)Nc2ccccc2)[C@H](C)CN([C@H](C)CO)C(=O)c2cc(NC(=O)Nc3ccccc3)ccc2O1	none
Cc1cccc(CNCc2ccccc2)c1	none
COc1cccc(S(=O)(=O)N(C)C[C@@H]2Oc3cc(C4=CCCC4)ccc3S(=O)(=O)N([C@H](C)CO)C[C@@H]2C)c1	none
C[C@@H]1CN([C@@H](C)CO)C(=O)c2cc(C#Cc3ccccc3F)cnc2O[C@@H]1CN(C)C(=O)Cc1cccnc1	none
O=C(NCc1ccccc1Cl)[C@H]1[C@H](CO)[C@H]2Cn3c(cccc3=O)[C@H]2N1C(=O)C1CCCC1	none
Cc1c(CC(=O)O)c(=O)oc2c(C)c(OCc3ccccc3Br)ccc12	GSIS activator 41.2
CCOC(=O)Cc1csc(/N=C/c2c(O)n(-c3ccc(C)c(C)c3)c(=O)c3ccccc23)n1	GSIS activator 42 (no result: SIRT5 inh, ERAP1 HTS inh, Casp6 inh, FGF22 binding)
O=C(/C=C/c1ccc(S(=O)(=O)N2CCOCC2)cc1)Nc1cc(F)ccc1F	none
CN(C)CCCN(C(=O)CCOc1ccccc1)c1nc2c(F)cccc2s1	GSIS activator 99 (no result: ERAP1 HTS inh)
CCOc1ccc(CCNC(=O)CCNC(=O)c2ccco2)cc1OCC	GSIS activator 92
C[C@@H]1CCCCO[C@@H](CN(C)Cc2ccc(C(F)(F)F)cc2)[C@H](C)CN([C@@H](C)CO)C(=O)c2cc(NS(=O)(=O)c3ccccc3)ccc2O1	SIRT5 inh 21 (no result: FGF22 binding)
COc1ccc(NC(=O)N(C)C[C@H]2Oc3ccc(NC(=O)Cc4ccccc4)cc3C(=O)N([C@H](C)CO)C[C@H]2C)cc1	none (no result: SIRT5 inh, ERAP1 HTS inh, Casp6 inh, FGF22 binding)
Cc1ccc(S(=O)(=O)N(C)C[C@@H]2Oc3ncc(C#Cc4ccc(C(F)(F)F)cc4)cc3C(=O)N([C@H](C)CO)C[C@@H]2C)cc1	SIRT5 inh 25
COc1ccc([Si](C)(C)[C@H]2[C@H](CCO)O[C@@]3(C(=O)N(Cc4ccccc4)c4ccc(N5CCCCC5=O)cc43)[C@@H]2C)cc1	none (no result: GSIS activator)
C[C@H](CO)N1C[C@H](C)[C@@H](CN(C)Cc2ccc(C(=O)O)cc2)OCCCC[C@H](C)Oc2ccc(NC(=O)c3ccncc3)cc2C1=O	none
CC1(C)CC(=O)c2c(-c3cccnc3)n[nH]c2C1	SIRT5 inh 15 (no result: FGF22 binding)
C1CCCC(N2CCNCC2)CC1	none (no result: SIRT5 inh, ERAP1 HTS inh, Casp6 inh, FGF22 binding)
O=C(/C=C/c1cccs1)Nc1ccncc1	SIRT5 inh 35.1
Cc1ccc(S(=O)(=O)Nc2ccc3c(c2)C(=O)N([C@@H](C)CO)C[C@H](C)[C@H](CN(C)Cc2ccc(C(F)(F)F)cc2)OCCCC[C@@H](C)O3)cc1	SIRT5 inh 18
CS(=O)(=O)c1cccc(-c2csc(N3CCC(C(N)=O)CC3)n2)c1	FGF22 binding 43.1 (no result: GSIS activator)
COCCNCC(=O)C12CC3CC(CC(C3)C1)C2	SIRT5 inh 23
Cc1nc2c(-c3ccc(F)cc3)cnn2c2c1CCC2	Casp6 inh 56, GSIS activator 44
CN1C(=O)c2cc(NC(=O)Cc3cccs3)ccc2OC[C@@H]2O[C@@H](CC(=O)NCCc3ccncc3)CC[C@@H]21	Casp6 inh 69
C[C@H]1CCCCO[C@@H](CN(C)C(=O)Nc2ccccc2)[C@@H](C)CN([C@@H](C)CO)C(=O)c2cc(NC(=O)NC3CCCCC3)ccc2O1	none (no result: FGF22 binding)
CC(C)C(=O)Nc1nnc(SCC(=O)Nc2ccc3c(c2)OCCO3)s1	FGF22 binding 1.4
C[C@@H]1CN([C@@H](C)CO)C(=O)CCCn2nncc2CO[C@H]1CN(C)C(=O)C1CCCCC1	SIRT5 inh 29!
COc1ccc(-n2c(-c3ccc(Cl)cc3)c[nH]c2=S)cc1	GSIS activator 200
COc1ccc(NC(=O)N2CCCCN3[C@H](CO)[C@H](c4ccc(-c5ccccc5F)cc4)[C@@H]3C2)cc1	none
COc1cccc(NC(=O)CSc2ccc(-c3ccco3)nn2)c1	none
Cc1ccccc1CS(=O)(=O)c1nnc([C@H](Cc2ccccc2)NC(=O)OC(C)(C)C)o1	GSIS activator 45.0
CC(C)NC(=O)N(C)C[C@@H]1OCc2cnnn2CCCC(=O)N([C@@H](C)CO)C[C@H]1C	SIRT5 inh 26!
N#CCCn1cc(/C=C(\C#N)c2nc3ccccc3s2)c(-c2ccc(F)cc2)n1	GSIS activator 50 (no result: SIRT5 inh, ERAP1 HTS inh, Casp6 inh, FGF22 binding)
C[C@H]1CN([C@@H](C)CO)C(=O)c2cc(NC(=O)Nc3ccc(C(F)(F)F)cc3)ccc2O[C@H]1CN(C)Cc1ccc2c(c1)OCO2	none
Cc1cccc(/C=C/C(=O)c2ccc(NC3=NCCCS3)cc2)c1	ERAP1 HTS inh 35
COc1ccc(S(=O)(=O)Nc2ccc3c(c2)CC(=O)N([C@@H](C)CO)C[C@@H](C)[C@H](CN(C)Cc2ccc(C(=O)Nc4ccccc4N)cc2)O3)cc1	none
COCCNC(=O)c1cc2c(c(-c3cccc(-c4cccc(F)c4)c3)n1)[C@H](CCO)N(S(=O)C(C)(C)C)C2 (some centres not stated)	SIRT5 inh 36
CSc1cccc(NC(=O)CCNC(=O)c2ccco2)c1	FGF22 binding 43
O=C(N/N=C/C1CC=CCC1)c1ccc(Cl)cc1O (configuration not stated)	Casp6 inh 62
COc1ccc(/C(O)=C2/C(=O)C(=O)N(CCCN3CCOCC3)C2c2ccc(OC)cc2)cc1 (configuration not stated)	SIRT5 inh 81 (no result: GSIS activator)
C[C@H](CO)N1C[C@H](C)[C@@H](CN(C)S(=O)(=O)c2ccccc2F)Oc2ncc(C#Cc3cccnc3)cc2C1=O	Casp6 inh 36!
CCOC(=O)C(=O)C1=C(N2CCOCC2)/C(=C\c2cccc([N+](=O)[O-])c2)CC1	none
CC1(C)CC(=O)C(C=NC2CC(C)(C)NC(C)(C)C2)=C(O)C1	GSIS activator 44 (no result: SIRT5 inh, ERAP1 HTS inh, Casp6 inh, FGF22 binding)
COc1ccc(C(=O)Nc2ccc3c(c2)OC[C@H](C)NC[C@H](C)[C@H](OC)CN(C)C3=O)cc1	none
Cc1cc(C)nc(/N=C(\N)Nc2ccc(S(=O)(=O)Nc3nccc(C)n3)cc2)n1	FGF22 binding 43.1
O=C(Nc1ccc2c(c1)[C@@H]1C[C@@H](CC(=O)N3CCOCC3)O[C@H](CO)[C@@H]1O2)C1CCOCC1	none
O=C(Nc1cccc(-c2nnc(-c3ccco3)o2)c1)c1ccccc1	FGF22 binding 43
COC/C=C/C1=CC2=CC(=O)C(C)(OC(=O)c3cnc4ccccc4n3)C(=O)C2=CN1C1CC1 (configuration not stated)	none
CCN1[C@@H]2c3ccc(-c4ccccc4F)c(=O)n3C[C@H]1[C@H](CO)[C@H]2C(=O)N1CCOCC1	none
Cc1cc(NC(=O)CCc2c[nH]c3ccccc23)ccc1Oc1cccnc1	none (no result: SIRT5 inh)
O=C(c1cccnc1)N1N=C(C2CC2)CC1(O)C(F)(F)F (configuration not stated)	FGF22 binding 44
C[C@H]1CN([C@@H](C)CO)C(=O)Cc2cc(NC(=O)Cc3ccccc3)ccc2O[C@@H]1CN(C)Cc1ccc(C(=O)O)cc1	none
C[C@H](CO)N1C[C@H](C)[C@H](CN(C)C(=O)Nc2ccc(C(F)(F)F)cc2)Oc2ccc(NC(=O)CCC(F)(F)F)cc2C1=O	none
C[C@H]1CN([C@@H](C)CO)C(=O)c2cc(NC(=O)Cc3cn(C)c4ccccc34)ccc2O[C@H]1CN(C)Cc1ccc(C(=O)Nc2ccccc2N)cc1	SIRT5 inh 20
Cc1ccc(C(=O)O)cc1NC(=S)NC(=O)c1ccc(COc2ccccc2)cc1	Casp6 inh 37.6
C[C@H]1CCC/C=C/[C@@H]2C[C@H](O)C[C@H]2[C@H](O)[C@H](S(=O)c2ccc(O)cc2)CC(=O)O1 (some centres not stated)	ERAP1 HTS inh 67.1 (no result: GSIS activator)
